In PubChem BioAssay AID624116 (National Center for Advancing Translational Sciences (NCATS), 2012) one finds outcome data, which are given here for six molecules.

Inconclusive results are not listed. The source made the active and inactive calls. The call rests on the fitted dose curve; in most records, active means well fitted activation curve with a large enough effect; inconclusive means small, poorly fitted or top-dose-only effect; inactive means no such curve, though single readings can be large or run the other way.

A short description of the experiment: qHTS Assay for Rab9 Promoter Activators: Hit Validation Using Renilla Luciferase Read-Out for Rab9. As to conditions: Huh7 Rab9 promoter Renilla luciferase reporter, 24 h; series mostly up to 76.9 µM. The text has this: Niemann Pick Type C (NPC) is a rare neurodegenerative lipidosis that is characterized by lipid storage in the endosomal/lysosomal system. Treatment modalities for this devastating disease are currently non-existent due to the severe obstacles associated with accessing the central nervous system with proteins or genes. The majority of mutations causing NPC disease are missense mutations that are distributed throughout the length of the NPC1 protein, with the most prevalent being the I1061T allele. Although NPC1 mutant proteins may be functional, they are typically trapped in the ER due to misfolding. […] We have developed and optimized a cell based renilla luciferase reporter assay in 1536 well format for the identification of up-regulators of the mutant Rab9 promoter. This assay presents data on the validation of hits from the primary screen, which used a firefly luciferase read-out. NIH Chemical Genomics Center [NCGC] NIH Molecular Libraries Probe Production centers Network [MLPCN] MLPCN Grant: MH089375 Assay Submitter (PI): Yiannis A. Ioannou
Huh7 cells stably expressing NPC promoter-luciferase will be seeded at 1,500 cells/well in 5 uL in 1,536-well white opaque plates with 23 nL/well of compound in DMSO solution. The assay plates will be incubated at 37 deg C for 24 hours, after which 3 uL/well BriteLite plus luciferase detection reagent mixture (Perkin Elmer) will be added. Luminescence signal will be measured in a ViewLux plate reader (Perkin Elmer) after a 10 minute incubation at the room temperature.
On the technique in general: Quantitative high-throughput screening tests each substance at several concentrations.
On to `CCC(=NCc1cccnc1)c1c(O)n(-c2ccccc2)c(=O)[nH]c1=O`, for which the result was inactive.
The same measure for `CN1CCc2cc3c(c4c2C1Cc1ccccc1-4)OCO3` (stereo unspecified): “inactive”; for `COc1cccc(CCNCc2ccc(SC)cc2)c1`: “inactive”.
The same measure for `O=C1c2ccccc2C(=O)N1Cc1nc2ccccc2c(=O)n1-c1cccnc1`: “inactive”; for `Cc1cccn2c(NCC3CCCO3)c(C(C)C)nc12` (stereo unspecified): “inactive”.
As to `COc1ccc(C(CC(=O)N2CCC3(CC2)OCCO3)NS(=O)(=O)c2ccc(F)cc2)cc1` (stereo unspecified), the outcome was inactive.
